Measured values reported in the supplement of paper PMC6555819.

Tests used:
Test in all cases: PBM binding z-score (relative to random genomic background probes); higher = stronger binding; sequences stand for … in GC…GCGATTGACAGCGTAGAATGAAGG
[1] = system: PPARg:RXRa DBDmut IVT, anti-RXR (DBD mutation: RXRa K156A/R161A, NR concentration 270 nM, RXRa partner concentration 90 nM)
How it was run: (§1)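 Custom Agilent 4×180K protein-binding microarrays carried double-stranded probes, each with a 34-nt variable region. These regions held direct-repeat seeds, single-nucleotide variants, half-site ablations and random human genomic background sequences. Ligand-free nuclear receptor dimers were incubated on the arrays for 1 h, antibodies against each partner (one per run) detected binding, and scanned fluorescence was regression-normalized. Binding z-scores take the random background probes as reference.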

[2] = system: PPARg:RXRa IVT, anti-PPARg (NR concentration 270 nM, RXRa partner concentration 90 nM)
How it was run: as §1

[3] = system: PPARg DBDmut:RXRa IVT, anti-PPARg (DBD mutation: PPARg1 K132A/R137A, NR concentration 270 nM, RXRa partner concentration 90 nM)
How it was run: as §1

[4] = system: PPARg DBDmut IVT, anti-PPARg (DBD mutation: PPARg1 K132A/R137A, NR concentration 270 nM)
How it was run: as §1

[5] = system: PPARg homodimer (NR concentration 180 nM)
How it was run: as §1

[6] = system: PXR:RXRa (NR concentration 270 nM, RXRa partner concentration 90 nM)
How it was run: as §1

[7] = system: PXR homodimer (NR concentration 270 nM)
How it was run: as §1

[8] = system: RARa:RXR (NR concentration 270 nM, RXRa partner concentration 90 nM)
How it was run: as §1

[9] = system: RARa homodimer (NR concentration 270 nM)
How it was run: as §1

[10] = system: RARb:RXRa (NR concentration 270 nM, RXRa partner concentration 90 nM)
How it was run: as §1

Sequence | PBM binding z-score [1] | PBM binding z-score [2] | PBM binding z-score [3] | PBM binding z-score [4] | PBM binding z-score [5] | PBM binding z-score [6] | PBM binding z-score [7] | PBM binding z-score [8] | PBM binding z-score [9] | PBM binding z-score [10]
TCTCGGAGGACACGCAAGGTCAGAGCTCGACATC | 1.62 | 1.03 | -0.531 | -0.649 | 0.657 | 2.67 | 0.389 | 2.61 | 0.379 | 3.4
CCAGACAGGTGAAAGGTAACTCTGTCTGGTACGC | 2.33 | 3.16 | 0.131 | -0.269 | 0.283 | 1.16 | -0.171 | 2.16 | -0.0874 | 1.24
TCTTGTAGATCAAGCAGGTTAAGAAGGCCTGAGT | 1.58 | 0.43 | 0.564 | 0.0402 | 0.079 | 0.386 | 0.0272 | 0.642 | -0.212 | 0.128
CGTCCAAGGTCAATGCCAGGTCAGTGAAAGCATT | 2.99 | 3.63 | 0.209 | -0.326 | 7.26 | 5.48 | 2.85 | 6.58 | 1.59 | 5.39
GTACCAAGGTGAATAGGTCTTTGATGAGTAGGCG | 2.18 | 2.5 | 0.818 | 0.145 | 0.986 | 0.0831 | 0.119 | 0.721 | 0.436 | 1.36
TCTTGTAGATCAGCAGGTTTAGAAAGCTGGCCAA | 1.21 | -0.135 | -0.815 | -0.0639 | -0.866 | -0.251 | -0.893 | -0.334 | -0.74 | -0.387
CCAGACATGTGAAAGGTAACTCAGTCTGGTACGC | 0.121 | 0.275 | -0.125 | 0.223 | 0.969 | 0.118 | -0.196 | 0.553 | 0.138 | 0.186
CCCGAAAGGTCGTGCTCAGGTGAGTATACCAAAC | 0.981 | 1.75 | 0.719 | 0.627 | 2.37 | 3.19 | 0.159 | 4.35 | 0.613 | 4.01
CCTGCTAGGTCAATGGTCAACTAAAGCAGCTCGC | 3.98 | 4.58 | 0.116 | -1.17 | 1.41 | 1.22 | -0.291 | 2.27 | -0.296 | 3.79
CTGACTGGGGCAGAAAGGTTACCATACCATCCGG | 2.87 | 3.6 | 0.376 | 0.141 | 1.76 | 1.12 | 0.49 | 1.75 | 0.326 | 2.13
GCTAGCAGGCCACTTGGGTCACTCAATGACGGGC | 1.43 | 1.32 | -1.04 | -0.967 | -0.431 | 0.269 | -0.237 | 0.575 | -0.207 | 1.34
CCGACTGGGGCAGAAAGGTTACGATACCATCCGG | 1.98 | 2.35 | -0.302 | -0.0493 | 1.17 | 1.39 | -0.337 | 1.72 | -0.00415 | 1.92
CGTCGAAGGTCAAAGGTCAGTGAAGAGATGACGG | 3.46 | 5.8 | 1.49 | 1.99 | 5.11 | 7.05 | 1.1 | 8.65 | 2.42 | 5.92
AATACAGGGTCATCGTAGGCCAGAGAACGCACAG | 3.24 | 4.03 | 1.71 | 1.62 | 2.96 | 5.14 | 0.451 | 5.41 | 1.51 | 4.56
GCTATTAGTTGAAAGGCCAACCGAATGATTCTCG | 0.47 | 0.355 | 0.179 | -0.242 | 0.874 | 0.178 | -0.082 | 0.627 | 0.368 | 1.56
CTACCAAGGTGCACAAGGTCGTTGATTACTATTC | 0.47 | 0.223 | 0.019 | -0.417 | 0.705 | 1.86 | 1.22 | 1.87 | 0.655 | 1.29
TCTTGTTGGTCACGGAGGTCACACACGACGGGTA | 2.92 | 4.57 | 2.15 | 2.59 | 4.65 | 5 | 2.43 | 5.34 | 3.1 | 4.17
CGAACTAGGTCAAGGACAGAGAATCTCCGCACGC | 8.21 | 8.28 | 3.36 | 1.6 | 1.59 | 0.886 | -0.0315 | 1.87 | 0.29 | 3.87
ACAGACTGGTGATGAAGGTAACTCAGGCTATCAT | -0.615 | -0.401 | 0.194 | -0.143 | -0.6 | -0.651 | -0.0629 | -0.424 | 0.115 | -0.396

Sequence | PBM binding z-score [1] | PBM binding z-score [2] | PBM binding z-score [3] | PBM binding z-score [4] | PBM binding z-score [5] | PBM binding z-score [6] | PBM binding z-score [7] | PBM binding z-score [8] | PBM binding z-score [9] | PBM binding z-score [10]
GCTACCAGGCCATTTGGGTCACTCAATGACGGGC | 2.04 | 2.77 | 0.125 | -0.407 | -0.0143 | 0.976 | 0.553 | 0.919 | -0.79 | 1.59
GGACCAAGGTGAATAGGTCGTTGATGAGTAGGCG | 1.58 | 2.18 | -0.0535 | -0.223 | 1.34 | 0.838 | 0.241 | 1.74 | 0.177 | 2.06
ATCTCTAGGTAAAGATAGTGCAGTGAATGCAAAT | 1.33 | 1.62 | 0.773 | 0.751 | -0.52 | -0.0642 | -0.041 | 0.189 | 0.661 | -0.164
TTACCAAGGTGAAACGTCGTTGATGCACGCCTTG | 3.12 | 2.95 | 0.206 | 0.358 | 0.178 | -0.0159 | -0.972 | 0.592 | -0.282 | 1.62
CAAACTAGGTCAAGAGGTCAGAGTCCGCTTCCCG | 8.57 | 8.53 | 2.77 | 1.17 | 6.51 | 5.04 | 0.812 | 6.67 | 3.26 | 5.15
CCAACTAGGTCAAGGTCAAAGTCGGTTTGTGCCA | 8.26 | 8.03 | 1.26 | 1.36 | 4.31 | 5.31 | 2.55 | 5.24 | 3.41 | 5.3
CAAACTAGGTCGCAGAGGTCAAAGTCCGTGCGTA | 6.57 | 7.05 | 2.76 | 1.62 | 3.69 | 6.55 | 7.19 | 7.01 | 1.48 | 4.5
CCGACTGGGGCAAAGGTTACCATACTCAGTACGA | 4.37 | 6 | 0.389 | -0.153 | 1.16 | 2.32 | -0.304 | 3.94 | 0.0257 | 2.4
AGAACGAGGGCAATGAGTTGATACCACGGGTGGC | 3.03 | 2.47 | 0.451 | 0.33 | 0.443 | 1.66 | 5.24 | 0.38 | -0.193 | 2.19
TCATATTGGTAAAAGGTGAAAGTCGGTGTGGTAA | 2.97 | 2.77 | 1.12 | 2.43 | 2.62 | 1.43 | 0.68 | 2.1 | 2.36 | 2.01
GCAGACAAGTGAAACGCAGGTAACTCAGGGTGGC | -0.601 | -0.398 | -0.525 | -1.2 | -0.82 | -0.683 | -0.723 | -0.207 | -0.732 | -1.75
CCTCGGAGGACAACAGGAGGTCAGAGTTGCCAGA | -0.0815 | 0.313 | -0.9 | -1.99 | 2.15 | 2.36 | 1.11 | 2.64 | 0.759 | 2.83
TAGCCTAGGTGATGGGCCAGTATACCACGCGAAC | -0.692 | 0.25 | -0.775 | -0.847 | -0.49 | -0.714 | -0.807 | -0.895 | -1.38 | -0.281
AATACAGGGTCATCGTAGGCCAGAGTGCGCACAG | 2.61 | 4.22 | 1.07 | 1.13 | 1.9 | 4.97 | 0.782 | 4.82 | 0.464 | 4.48
GCTTGTAGATCAAGGTTAAGGAAGACTAAGCTAA | 1.33 | 1.17 | -0.221 | 0.338 | 0.301 | 0.301 | -0.237 | 0.84 | -0.272 | 0.798
ACAGACAGGTGATGAACGTAACTCAGGCTATCAT | -0.0291 | 0.144 | 0.839 | 0.504 | -0.201 | -0.104 | 0.276 | -0.047 | 0.235 | -0.0365
ACTAGCACGCCAAGTTTGGGTCACTCAAACAAAG | -0.764 | 0.325 | -0.643 | -0.578 | 0.00723 | 0.524 | -0.537 | 0.981 | -0.534 | 1
CTCGAACGGTCGGTTGAGGTGAGTATACGGATAA | -0.509 | -0.343 | -0.772 | -0.429 | -1.41 | -0.224 | -0.776 | 0.779 | -1.48 | 0.604
CCTACTGGGGCAAGGTTACCATAACGCACAGCCA | 4.78 | 5.52 | 2.27 | 0.765 | 2.66 | 0.3 | -0.0906 | 0.631 | 0.512 | 1.7
